Source: the supplement of paper PMC6555819

Each sequence was assayed on VDR:RXRa (NR concentration 270 nM, RXRa partner concentration 90 nM) (assay: PBM binding z-score (relative to random genomic background probes); higher = stronger binding; sequences stand for … in GC…GCGATTGACAGCGTAGAATGAAGG).
Protocol: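 Protein-binding microarray (Agilent 4x180K custom design, double-stranded 60-nt probes: 5' GC cap, 34-nt variable region, 24-nt constant primer region; full probe sequence given). Purified or IVT nuclear receptor:RXRα heterodimers (3:1 NR:RXRα, mostly 270:90 nM) or homodimers were incubated for 1 h in PBS with 2% milk and no ligand, then detected with Alexa488 antibodies. Fluorescence from o1-orientation probes (~5 replicates averaged) was converted to z-scores against 500 random hg19 background probes. Variable regions are seed direct-repeat (DR0–DR5) sites, all their single-nucleotide variants and half-site ablations.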

Sequence	PBM binding z-score
TCTTGTAGATCGACAGGAGGTTAAGAAAGATCGA	0.501
AGAAGGAGGTTAAGATCAGGGAAACAGAATACAT	0.978
CGAACTAGGTCAAGGATAGTGAATCTCCGCACGC	1.19
CAGCCTAGGTCACGGCCAGTATAGGAGGAACGTT	2.68
CCTCGGAGGACAGAAGGTCAGGGCTGTCCGCTTT	0.967
CGTCAAAGTTCAACTAAGGTAACCTAAAGCACGC	4.68
CCTCGGATGACAGAAGGTCAGAGCTGTCCGCTTT	1.21
CGTCCAAGGTCAGAGGTCAGTGAAGAGATGACGG	5.16
GCTTACGGGTCGAAGGTTATAGCATGAATAGAAT	2.02
TCTAGTTGGTCAGGGAGGTCACACACGACGGGTA	5.4
GTACCGAGGTGAATAGGTCGTTGATGAGTAGGCG	1.14
CAAACTAGGTCAAGAGGTCACAGTCCGCTTCCCG	5.92
CCGACTGGAGCAAAGGTTACCATACTCAGTACGA	1.17
TCTTGTAGATCAGCAGGTTAAGTAAGCTGGCCAA	0.413
ATCGAAAGGTCGACAAGGTGAGTATACACCGTTT	4.61
GATACAGGGTCACGGCCAGAGTACGCGTATTGAT	5.4
ATACCAGGGTGATCGTGAGGTCGTTGATACTAAC	3.22
ATATGTAGGTTACATCCGGGTGATTCAGGCTATG	0.753
GCTGCTAGGTCAACCGATGGTCAGCTAAAGCTCG	1.54
GATACAGGGTCAGCTAAAGGCCAGAGTATGGAAA	3

Sequence	PBM binding z-score
AGAATGAGGTTATTAAGATCAGGAAATTGCGGTC	2.43
CGTCCAAGGTCAGCAGGTCAGTGACAGCGACGTG	4.1
ACTTACGGGTAAACGAGGTTATAGCACGCGTATA	4.1
ACTATTAGTTGAGGCGAGGGCAACCGATAGGTTG	0.632
ATCTCTAGGTAAGACTCAGTTTAGTGAAGAACGC	0.468
TCTAGTTGGTCACAGGTCACACACTCGAAATGCG	2.95
CCTGTTAGTTGACCATAAGGGCAACCGAAGCTCG	0.474
CAAACTAGGTCAAAGAGGTCAAAGTCCGTGCGTA	7.75
CCTGCTAGGTCGATGGTCAGCTAAAGCAGCTCGC	-0.292
CCTCGGAGGACAACAGGAGGTCAGGGCTGCCAGA	1.62
GCTGCTAGGTCAAATGATGGTCAGCTAAAGCTCG	1.96
CTACCGAGGTGAACAAGGTCGTTGATTACTATTC	6.42
GCTCGGAGGACAAGCTCAGAGCTTTGTCCGTAGA	-0.646
GCATATAGGTAAGACAAGGTGAAAGTCCGATTGT	0.0453
CCTAGTCGGTCAGGAGGTCACACACCGGATATGA	3.97
ATCTCTAGGTAGGACTCAGTTCAGTGAAGAACGC	0.756
CATACTGGGTCAGCTAGGCCAGAGTAGGGACGGC	1.19
TCATATAGGTAAATGCTAGGTCAAAGTCCGATCT	2.15
AGATCGAGGGCAATGAGTTGATAGCACGGGTGGC	5.15
TCTCGGAGGACACGAAAGGTCACAGCTCGACATC	4.91
